# Hits are enriched below; roughly 0.81% of the tested compounds scored in any of these assays.
# NCOA3 inh: human NCOA3 inhibition | Q9Y6Q9 | HEK293 GAL4-SRC3 luciferase reporter, luminescence | inhibition, % at 3.6 µM | hit rate 0.17% among 360,000 | AID 588352;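 active = inhibition above a per-campaign cutoff, the mean of all compounds plus 3 SD, cut at about 60% in these data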;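 note: higher means less SRC3-driven luciferase light from the GAL4 reporter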
# SRC2 inh: inhibits human steroid receptor coactivator 2 | HEK293 GAL4-SRC2 luciferase reporter, luminescence | hit rate 0.17% among 370,000 | Q15596 | AID 651957 | inhibition, % at 9 µM;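 active = inhibition above the mean inhibition of all tested compounds plus 3 SD, set per campaign, cut at about 52% in these data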
# NCOA1 inh: inhibits human SRC1 coactivator; Q15788; HEK293 GAL4-SRC1 luciferase reporter, luminescence; inhibition, % at 3.6 µM; hit rate 0.12% among 360,000; AID 588354;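 active = inhibition above the campaign mean plus 3 SD, with each screening campaign given its own cutoff, cut at about 60% in these data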
# COUP-TFII inh: NR2F2 (human) inhibition, primary screen; HEK293T NGFI-A luciferase reporter, luminescence; P24468; inhibition, % at 8.6 µM; hit rate 0.7% among 370,000;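 active = inhibition above a per-plate cutoff, mean inhibition of test wells between control levels plus 3 SD, cut at about 38% in these data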;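 note: cells cotransfected with COUP-TFII expression vector driving the NGFI-A reporter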
# Target sequence (P24468 whole entry, looked up): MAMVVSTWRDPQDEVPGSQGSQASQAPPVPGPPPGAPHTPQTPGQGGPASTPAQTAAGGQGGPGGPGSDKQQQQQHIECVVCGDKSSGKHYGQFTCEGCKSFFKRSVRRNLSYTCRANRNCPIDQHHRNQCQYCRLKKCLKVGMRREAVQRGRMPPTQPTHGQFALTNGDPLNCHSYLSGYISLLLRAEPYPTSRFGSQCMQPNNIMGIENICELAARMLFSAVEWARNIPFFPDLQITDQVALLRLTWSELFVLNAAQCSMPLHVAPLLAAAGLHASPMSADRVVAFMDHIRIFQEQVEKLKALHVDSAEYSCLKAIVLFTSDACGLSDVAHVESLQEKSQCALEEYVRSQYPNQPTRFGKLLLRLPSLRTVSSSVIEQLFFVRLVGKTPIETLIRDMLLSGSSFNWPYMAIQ
# NR5A2 inv ag: inverse agonists of human LRH-1 (NR5A2). O00482. AID 602396. inhibition, % at 3.6 µM. hit rate 0.13% among 360,000. HEK293T StAR-luciferase reporter, LRH-1 transfected, 24 h;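 active = inhibition above the mean inhibition of all tested compounds plus 3 SD, cut at about 73% in these data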
# Gal4-VP16 ctr: inhibits VP16 reporter, flagging COUP-TFII antagonist hits. AID 687007. HEK293 Gal4-VP16 luciferase reporter, luminescence. shares compounds with COUP-TFII inh. inhibition, % at 8.5 µM. hit rate 25% among 2,500; in the data active = inhibition above about 13%
# NR2F2 inh conf: COUP-TFII (NR2F2) inhibition, confirmation assay; shares compounds with COUP-TFII inh; HEK293 NGFI-A luciferase reporter, luminescence; inhibition, % at 8.5 µM; hit rate 45% among 2,500; AID 687008;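 active = mean inhibition over three repeats above a set limit taken from the earlier primary screen, cut at about 38% in these data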
# A number is an active result; - = inactive; . = no result given; ! = a repeat was not active.
SMILES,NCOA3 inh,SRC2 inh,NCOA1 inh,COUP-TFII inh,NR5A2 inv ag,Gal4-VP16 ctr,NR2F2 inh conf
COC(=O)C1=C(C)N(Cc2ccccc2)C(=NCc2ccc3c(c2)OCO3)N[C@H]1c1ccccc1,-,-,-,-,-,.,.
CC(=O)c1c(C(C)=O)c(C)n(Cc2ccc(Cl)cc2)c1C,-,-,-,43,-,-,-
COc1ccc(C(=O)Nc2ccc(N3CCCCCC3)cc2)cc1S(=O)(=O)N1CCOCC1,-,-,-,49,-,-,-
COc1ccc(-c2nn(-c3ccccc3)cc2CO)cc1,-,-,-,-,-,.,.
CC(=C\c1ccccc1)/C=C1/SC(=S)N(CCCC(=O)O)C1=O,-,53.0,-,38.0,-,72.5,50.9
Cc1cc(C)nc(/N=C(\N)Nc2ccc(OCCC(C)C)cc2)n1,-,-,-,58,-,18,38
CSc1nsc(SC)c1CO,-,-,-,-,-,.,.
O=C(CCCc1ccccc1)c1ccc2c(c1)OCCO2,69.7,74.8,70.7,84.8,-,48.9,89.5
CCC(C)(C)c1ccc(OCCCC[n+]2cccc(C)c2)c(C(C)(C)CC)c1,-,-,-,62,-,-,38
Cc1cc(C(=O)CN2C(=O)c3ccccc3S2(=O)=O)c(C)n1C(C)C,-,57.6,-,62.6,-,49.0,63.3
CSc1nc2c(cc1C#N)CCC2,-,-,-,-,-,.,.
OCc1nc2ccccc2n1Cc1ccc(Cl)cc1,-,-,-,-,-,.,.
COc1ccc(CCNC(=S)c2ccccc2)cc1OC,-,-,-,38,-,-,-
CC(=O)Nc1ccc(S(=O)(=O)N2CCC(C(=O)NCCC(=O)NCc3ccccc3)CC2)cc1,-,-,-,-,-,.,.
Cc1ccccc1Cn1c(C)nc2ccccc21,-,-,-,47.5,-,-,46.1
C=CC[n+]1c(/C=C2\C=Cc3cc(C)ccc3N2CC)ccc2ccccc21,71.0,-,-,75.1,89.4,17.7,75.6
CCn1c(C)cc(C(=O)CN2C(=O)c3ccccc3S2(=O)=O)c1C,-,-,-,40.7,-,40.6,72.5
Cc1ccccc1OCCCCn1cnc2ccccc21,-,-,-,38.9,-,-,-
COc1ccc(Br)cc1/C=C/C(=O)Nc1ccc2ccccc2c1,-,-,-,-,-,.,.
COc1ccc(C(=O)Nc2ccc(NC(=O)c3ccccc3)cc2)cc1S(=O)(=O)N1CCOCC1,-,-,-,-,-,.,.
Cc1nn(Cc2ccc(Cl)cc2)c(C)c1NC(=O)c1cc(C(C)C)on1,-,-,-,44.2,-,-,-
Cc1ccccc1C1CC(c2ccc(Br)cc2)Nc2nc(N)nn21 (centres undefined),-,-,-,-,-,.,.
CCN(CC)c1ccc(/C=N/NC(=O)c2cccc(S(=O)(=O)Nc3ccccc3OC)c2)cc1,-,-,-,-,-,.,.
Cc1ccccc1C(=O)c1cccn1CC(=O)NCCC1=CCCCC1,-,-,-,-,-,.,.
COc1cccc(-c2nn(-c3ccc(C)cc3)cc2C(=O)N2CCN(C3CCS(=O)(=O)C3)CC2)c1 (centres undefined),-,-,-,-,-,.,.
Cc1ccc(NC(=O)c2cnn(-c3ccccc3)c2C)cc1,-,-,-,-,-,.,.
Cc1ccc2nc(NC(=O)CSCC(=O)OCC(=O)c3ccccc3)sc2c1,-,73.3,-,77.2,-,79.1,59.5
Cc1nn(C2CCS(=O)(=O)C2)c(Cl)c1/C=C/C(=O)OCC(=O)c1cc(C)n(-c2ccc(F)cc2)c1C (centres undefined),-,-,-,63.1,-,-,37.4
